Usually AC50 stands for the midpoint of the concentration-response curve, whichever way the signal moves.

Read-out in one test: Decorin, DCN (gene 1634)
The experiment in a line: BSK_MyoF_Decorin: BioMAP Diversity Plus: MyoF Assay for Decorin Biomarker Activity (AID 2284265). As to conditions: primary human lung fibroblasts. Put shortly:
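In this multiplexed fibroblast system, secreted or surface decorin is detected by ELISA one day after dosing, with increases scored against the DMSO vehicle.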

A short description of test [1]: BSK_MyoF_SRB: Viability Assessment in the BioMAP Diversity Plus: MyoF Assay (AID 2284267).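 Also: total protein by SRB absorbance in parallel cultures as cytotoxicity measure; cells assessed 24 h after compound addition.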 The conditions noted are these: primary human lung fibroblasts. The procedure, abridged:
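Human lung fibroblasts, 24 h after chemical dosing; total protein measured by 0.1% sulforhodamine B staining after 10% TCA fixation, read at 560 nm, fitted relative to DMSO baseline.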

Read-out in test [2]: Matrix Metallopeptidase 1 (MMP1), MMP1 (gene 4312)
The experiment in a line: BSK_MyoF_MMP1: BioMAP Diversity Plus: MyoF Assay for Matrix Metallopeptidase 1 (MMP1) Biomarker Activity (AID 2284268). As to conditions: primary human lung fibroblasts. The procedure, abridged: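 Fibroblasts from human lung receive compound for 24 h before ELISA quantitation of MMP1. DMSO serves as baseline, and the endpoint is fitted for signal gain.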

Read-out in test [3]: TIMP metallopeptidase inhibitor 1 (TIMP1), TIMP1 (gene 7076)
The experiment in a line: BSK_MyoF_TIMP1: BioMAP Diversity Plus: MyoF Assay for TIMP metallopeptidase inhibitor 1 (TIMP1) Biomarker Activity (AID 2284269). As to conditions: primary human lung fibroblasts. The procedure, abridged:
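ELISA read-out of TIMP-1 from primary human lung fibroblast cultures 24 h after compound dosing; gain of signal relative to DMSO vehicle baseline defines activity.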

Read-out in test [4]: Interleukin-8 (IL8), CXCL8 (gene 3576)
Put plainly: BSK_BF4T_IL8: BioMAP Diversity Plus: BF4T Assay for Interleukin-8 (IL8) Biomarker Activity (AID 2284263). The conditions noted are these: primary human bronchial epithelial cells with fibroblasts. The procedure, abridged: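 Human bronchial epithelial cells with dermal fibroblasts co-culture; IL-8 measured by ELISA 24 hours after dosing, fitted vs DMSO. Cytotoxicity tracked in parallel cultures by SRB total-protein staining.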

Read-out in a further test: KRT18 (gene 3875)
The experiment in a line: BSK_BF4T_Keratin818: BioMAP Diversity Plus: BF4T Assay for Keratin 818 Biomarker Activity (AID 2284266). As to conditions: primary human bronchial epithelial cells with fibroblasts. Put shortly: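 Co-culture of human bronchial epithelial cells and dermal fibroblasts, chemical exposure 24 h. Keratin 8/18 measured by ELISA; positive-direction fit vs DMSO. SRB total protein run in parallel cultures for cytotoxicity.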

Read-out in test [5]: Matrix Metallopeptidase 1 (MMP1), MMP1 (gene 4312)
The experiment in a line: BSK_BF4T_MMP1: BioMAP Diversity Plus: BF4T Assay for Matrix Metallopeptidase 1 (MMP1) Biomarker Activity (AID 2284270). The conditions noted are these: primary human bronchial epithelial cells with fibroblasts. Put shortly:
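Co-culture of human bronchial epithelial cells and dermal fibroblasts; MMP-1 levels measured by ELISA 24 hours after chemical dosing, relative to DMSO. Cytotoxicity checked in parallel cultures by SRB total-protein staining.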

Read-out in test [6]: Matrix Metallopeptidase 3 (MMP3), MMP3 (gene 4314)
Put plainly: BSK_BF4T_MMP3: BioMAP Diversity Plus: BF4T Assay for Matrix Metallopeptidase 3 (MMP3) Biomarker Activity (AID 2284271). As to conditions: primary human bronchial epithelial cells with fibroblasts. The procedure, abridged:
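Co-culture of human bronchial epithelial cells and dermal fibroblasts dosed 24 h; MMP-3 measured by ELISA, positive-direction fit versus DMSO. Cytotoxicity tracked by SRB total-protein staining (560 nm) in parallel cultures.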

Read-out in test [7]: Tissue plasminogen activator (tPA), PLAT (gene 5327)
Put plainly: BSK_BF4T_tPA: BioMAP Diversity Plus: BF4T Assay for Tissue plasminogen activator (tPA) Biomarker Activity (AID 2284272). As to conditions: primary human bronchial epithelial cells with fibroblasts. The procedure, abridged: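 tPA level quantified by ELISA at 24 h post-treatment in bronchial epithelial/dermal fibroblast co-cultures, gain of signal scored against DMSO baseline. Parallel cultures stained with 0.1% SRB (560 nm) to flag overt cytotoxicity.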

Test [8] can be described thus: BSK_BF4T_SRB: Viability Assessment in the BioMAP Diversity Plus: BF4T Assay (AID 2284274). As to conditions: primary human bronchial epithelial cells with fibroblasts. Put shortly:
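Co-culture of human bronchial epithelial cells and dermal fibroblasts (BioMAP BF4T) exposed 24 h. Total protein by sulforhodamine B staining (0.1% SRB after 10% TCA fixation, 560 nm) in parallel cultures; fitted vs DMSO.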

Several values for one entry are separate records, joined by “and”; a condition that tells them apart may be missing. Equal values may be shown once. Where a structure was tested more than once in an assay, its records may differ in their call. Activity calls are given as the source filed them. The calls were made as follows: active = hit-call score of the fitted dose curve at least 0.9, where 1 is the maximum; inactive = score below 0.9.

As to `Cc1ccc(N=Nc2c(O)ccc3ccccc23)c(C)c1`, the outcome in the test with Decorin, DCN (gene 1634) was “inactive”; in [1], “inactive”; in [2], “inactive”; in [3], “inactive”.

For the compound `CCCCC(CC)C(=O)OCCOCCOCCOCCOC(=O)C(CC)CCCC` (configuration not stated), the outcome in the test with Decorin, DCN (gene 1634) is “inactive”; in test [1] it was “inactive”; in test [2] it was “inactive”; in [3], “inactive”.

On to `CCCCCCCCCCCCCCCCCC[N+](C)(C)Cc1ccccc1`, for which the AC50 was 10 µM (active) in the test with Decorin, DCN (gene 1634); 2.65 µM (active) in test [1]; 4.88 µM (active) in test [3]. Also, the result in test [2] was inactive.

Take `O=C(O)CCC(F)(F)C(F)(F)C(F)(F)C(F)(F)C(F)(F)C(F)(F)F`: the outcome was “inactive” in test [4]; “inactive” in the test with Decorin, DCN (gene 1634); “inactive” with KRT18 (gene 3875); “inactive” in [1]; “inactive” in [2]; “inactive” in test [3]. The result in [5], in test [6], in [7] and in [8] was inactive.

Turning to `O=P(O)(O)CCC(F)(F)C(F)(F)C(F)(F)C(F)(F)C(F)(F)C(F)(F)C(F)(F)C(F)(F)F`, the outcome in test [4] is “inactive”; in the test with Decorin, DCN (gene 1634) it was “inactive”; with KRT18 (gene 3875), “inactive”; in [1] it was “inactive”; in test [2] it was “inactive”; in test [3], “inactive”. The result in test [5], in [6], in [7] and in test [8] was inactive. The AC50 in [7] was 19.2 µM (active).

`O=C(NCc1ncc(C(F)(F)F)cc1Cl)c1c(Cl)cccc1Cl`: the outcome in the test with Decorin, DCN (gene 1634) is “inactive”; in [1] it was “inactive”; in test [2], “inactive”; in test [3], “inactive”.

For the compound `O=P(O)(O)CCC(F)(F)C(F)(F)C(F)(F)C(F)(F)C(F)(F)C(F)(F)F`, the outcome is “inactive” in test [4]; “inactive” with Decorin, DCN (gene 1634); “inactive” with KRT18 (gene 3875); “inactive” in test [1]; “inactive” in [2]; “inactive” in test [3]. For the same compound, the outcome in test [5], in test [6], in test [7] and in test [8] was inactive. Moreover, the AC50 in [7] was 14.6 µM (active).

With `O=C(O)C(F)(F)OC(F)(F)C(F)(F)OC(F)(F)C(F)(F)OC(F)(F)C(F)(F)C(F)(F)C(F)(F)F`, the AC50 in [4] is 53.7 µM (active); with Decorin, DCN (gene 1634), 17.3 µM (active); with KRT18 (gene 3875), 14.6 µM (active) and 7.97 µM (active); in test [1], 13 µM (active) and 9.16 µM (active); in test [3], 8.18 µM (active) and 8.09 µM (active); in test [6] it was 14.4 µM (active) and 8.19 µM (active). Moreover, the AC50 in [7] is 8.23 µM (active) and 8.02 µM (active). Moreover, the outcome is “inactive” in test [4]; “inactive” with Decorin, DCN (gene 1634); “inactive” in [2]; “inactive” in test [5]; “inactive” in test [8].

With `C=CC(C)(CCC=C(C)C)OC(C)=O` (configuration not stated), the outcome was “inactive” with Decorin, DCN (gene 1634); “inactive” in test [1]; “inactive” in test [2]; “inactive” in [3].

Regarding `O=S(=O)(O)C(F)(F)C(F)(F)C(F)(F)C(F)(F)C(F)(F)C(F)(F)C(F)(F)C(F)(F)C(F)(F)C(F)(F)F`, the AC50 was 2.65 µM (active) and 6.99 µM (active) in [4]; 2.39 µM (active) in test [7]. Besides, the outcome was “inactive” in the test with Decorin, DCN (gene 1634); “inactive” with KRT18 (gene 3875); “inactive” in [1]; “inactive” in test [2]; “inactive” in [3]; “inactive” in test [5]. The outcome in [6], in test [7] and in [8] was inactive.

Turning to `CC[N+](CC)(CC)Cc1ccccc1`, the outcome was “inactive” with Decorin, DCN (gene 1634); “inactive” in test [1]; “inactive” in test [2]; “inactive” in test [3].

For `COCN(COC)c1nc(N(COC)COC)nc(N(COC)COC)n1`, the outcome with Decorin, DCN (gene 1634) is “inactive”; in [1] it was “inactive”; in test [2] it was “inactive”; in test [3], “inactive”.

As to `CC1=NN(c2ccccc2)C(=O)C1`, the outcome with Decorin, DCN (gene 1634) was “inactive”; in [1], “inactive”; in test [2] it was “inactive”; in test [3], “inactive”.

Take `Cc1cccc2c1ccc1ccccc12`: the outcome with Decorin, DCN (gene 1634) was “inactive”; in test [1] it was “inactive”; in test [2], “inactive”; in test [3], “inactive”.

With `C=COC(=O)C(C)(C)CCCCCC`, the concentration at half-maximal activity (AC50) is 31.7 µM (active) with Decorin, DCN (gene 1634) and 30.9 µM (active) in [1]. For the same compound, the result in [2] and in [3] was inactive.

Turning to `CCOC(=O)CN[C@@H](C(=O)N1CC[C@H]1C(=O)NCc1ccc(/C(N)=N/O)cc1)C1CCCCC1`, the outcome is “inactive” with Decorin, DCN (gene 1634); “inactive” in test [1]; “inactive” in [2]; “inactive” in test [3].

For the compound `OCC(F)(F)C(F)(F)C(F)(F)C(F)(F)C(F)(F)C(F)(F)C(F)(F)C(F)(F)C(F)(F)C(F)(F)C(F)(F)F`, the outcome in test [4] is “inactive”; with Decorin, DCN (gene 1634) it was “inactive”; in the test with KRT18 (gene 3875) it was “inactive”; in [1], “inactive”; in test [2], “inactive”; in [3] it was “inactive”. In addition, the outcome in test [5], in [6], in test [7] and in test [8] was inactive.

With `Clc1ccc(Nc2nnc(Cc3ccncc3)c3ccccc23)cc1`, the outcome was “inactive” with Decorin, DCN (gene 1634); “inactive” in test [2]; “inactive” in [3].

Values taken from PubChem BioAssay (EPA / NIEHS).
